Data reported in PubChem BioAssay AID720631 (The Scripps Research Institute Molecular Screening Center, 2013).
The list shows a part of the results. Calls of active or inactive are those of the source.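 How the source made its calls: active means inhibition above the mean of compounds lying within the control limits plus 3 SD (cut at about 16% in these data); inactive means the rest.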

target: Fibrinogen beta chain (Homo sapiens) (UniProt P02675); experiment: Tn6 displacement from DD(E) complex – biochemical, fluorescence polarization, human fibrin, Tn6 probe, confirmation (AID 720631); conditions: FP displacement of TRITC-Tn6 peptide from DD(E); at 8.3 µM; stronger effect = higher value; 0% = per-plate median of test wells;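 further: 0% = plate median of compound wells and 100% = inhibitor peptide control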
Sequence (P02675 whole entry, looked up): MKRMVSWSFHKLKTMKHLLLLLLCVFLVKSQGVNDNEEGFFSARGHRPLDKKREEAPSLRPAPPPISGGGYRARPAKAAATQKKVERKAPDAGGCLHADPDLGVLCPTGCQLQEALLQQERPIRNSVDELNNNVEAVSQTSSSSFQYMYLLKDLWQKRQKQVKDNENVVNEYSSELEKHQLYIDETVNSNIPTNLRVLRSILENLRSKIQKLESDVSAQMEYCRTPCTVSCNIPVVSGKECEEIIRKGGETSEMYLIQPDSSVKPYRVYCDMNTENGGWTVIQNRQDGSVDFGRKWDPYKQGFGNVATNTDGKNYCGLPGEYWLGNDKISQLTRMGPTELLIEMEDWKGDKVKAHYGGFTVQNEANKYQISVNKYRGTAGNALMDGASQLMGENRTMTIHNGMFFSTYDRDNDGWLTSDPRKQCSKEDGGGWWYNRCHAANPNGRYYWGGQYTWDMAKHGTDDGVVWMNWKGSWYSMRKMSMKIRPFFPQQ

| SMILES | inhibition |
| --- | --- |
| COc1ccc(Nc2nc(-c3ccccc3)cs2)cc1 | -0.61% (inactive) |
| CCOC(=O)N1CCN(Cc2nc(N)nc(Nc3ccc(C)cc3)n2)CC1 | -3.1% (inactive) |
| Cc1ccc(-c2nc(C)sc2CC(=O)O)cc1 | 1.06% (inactive) |
| Cc1ccc(-c2nn(-c3ccccc3)cc2/C=C/C(=O)Nc2cccc(S(N)(=O)=O)c2)cc1 | 4.74% (inactive) |
| O=C(Nc1cccc(-c2nc3ccccc3[nH]2)c1)c1ccc(C(=O)Nc2cccc(-c3nc4ccccc4[nH]3)c2)cc1 | 29.2% (active) |
| Cc1cc(C)c2nc(NC(=O)C3CCCO3)sc2c1 (stereo unspecified) | 4.35% (inactive) |
| Cc1cc2ccccc2n1CCNC(=O)COc1ccc2ccccc2c1 | 12.1% (inactive) |
| CONc1nc2nonc2nc1NOC | -1.66% (inactive) |
| CCc1cc(-c2nnc(SCC(=O)NC3CC3)n2C)cs1 | 2.54% (inactive) |
| CCOCC(=O)NCc1ccc2c(c1)cc(C)n2C | 0.62% (inactive) |
| COc1ccc(N2C(=O)NC(NS(=O)(=O)c3ccc(Cl)cc3)(C(F)(F)F)C2=O)cc1 (stereo unspecified) | 1.83% (inactive) |
| Cc1nnsc1S(=O)(=O)Cc1ccccc1Cl | -10.5% (inactive) |
| O=c1cc(Cn2nnc(-c3ccc(Cl)cc3)n2)nc2sccn12 | -6.19% (inactive) |
| O=c1[nH]n(-c2ccc([N+](=O)[O-])cc2)c(=O)c2ccccc12 | 12.3% (inactive) |
| COc1cc(NC(=O)c2ccc(CNc3c(N4CCCC4)c(=O)c3=O)cc2)cc(OC)c1OC | -4.66% (inactive) |
| O=C(CCl)NNc1cccc(Cl)n1 | 4.87% (inactive) |
| Cc1nn(C)cc1N1C(=O)c2cccc3c(N)ccc(c23)C1=O | 1.67% (inactive) |
| Cc1cc2nc3c(=O)[nH]c(=O)nc-3n(C[C@H](O)[C@H](O)[C@H](O)CO)c2cc1C | 12.4% (inactive) |
| CCc1ccccc1NC(=S)Nc1cc(OC)c(NC(=O)C(C)C)cc1OC | -4.51% (inactive) |
| Oc1ccc(N=Cc2sc3ccccc3c2Cl)cc1 | -11.2% (inactive) |
| CN1c2ccc(C=O)c3c(C=O)ccc(c23)N(C)C1(C)C | -6.98% (inactive) |
| COc1ccc(Nc2nc(-c3cccnc3)nc3ccccc23)cn1 | -6.63% (inactive) |
| Cc1cc2cc(CNC(=O)c3ccc(S(=O)(=O)N4CCOCC4)cc3)ccc2[nH]1 | -6.87% (inactive) |
| CCC1C(=O)NCCN1C(=O)c1ccc2nc(Cc3ccc(OC)cc3)oc2c1 (stereo unspecified) | -13.1% (inactive) |
| Cc1ccc(NC(=O)CN2CCc3ccccc3C2)cc1 | -6.7% (inactive) |
| O=C(NCCNc1ccccc1[N+](=O)[O-])c1ccccc1F | -1.55% (inactive) |
